The subject of assay [1] is Human papillomavirus type 1a protein E7 (residues 44-93). Nature of the assay: HPV1a E7 fragment binders on microarrays, primary screen, biochemical, small-molecule microarray, residues 44-93, 635 nm fluorescence (AID 1108).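 Also: E7 fragment applied at 1 µg/mL in TBST for 1 h at 4 C; score combines spot fluorescence with its signal to noise ratio.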 Particulars: small-molecule microarray binding, fluorescence 635 nm; higher = more signal.
The nature of assay [2]: modulators of HCV replicon luciferase signal, primary screen, HCV replication inhibitor project, Huh7 cells, luciferase reporter (AID 1109).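 Also: huh7 hepatoma cells harbouring a luciferase neomycin HCV replicon reporter; luciferase luminescence as measure of HCV replicon replication; test concentration not given here.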 Particulars: 48 h, higher = more signal.
For assay [3], the target named is Left-right determination factor 2 (Homo sapiens) (UniProt O00292). Nature of the assay: LEFTY2 binders on small-molecule microarrays, primary screen, biochemical, small-molecule microarray, 635 nm fluorescence scan (AID 1110). Particulars: LEFTY2 binding, higher = more signal.
The target in assay [4] is Calmodulin-1 (Homo sapiens) (UniProt P0DP23). Nature of the assay: CALM1 binders on microarrays, EGTA buffer, profiling panel, biochemical, small-molecule microarray, Cy5-labelled CALM1 (AID 1111).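 Also: labelled calmodulin applied in Tris saline Tween buffer holding calcium plus EGTA and DTT.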 Particulars: Cy5-CALM1 binding fluorescence, higher = more signal.
For assay [5] the target is unchanged. Nature of the assay: calcium-bound CALM1 binders on microarrays, profiling panel, artefact control for SMM control-protein annotation, biochemical, small-molecule microarray, Cy5-labelled CALM1, plus calcium (AID 1112).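 Also: score merges spot fluorescence with signal to noise from triplicate slides.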 Particulars: Cy5-CALM1 binding fluorescence, higher = more signal.
The nature of assay [6]: small-molecule microarray binders of probe aWnt5a, primary screen, biochemical, biotinylated probe, 635/667 nm fluorescence (AID 1113).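 Also: score merges 667 nm fluorescence intensity with signal-to-noise per printed feature.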 Particulars: higher = more signal.
A short description of assay [7]: small-molecule microarray binders of probe aShh, primary screen, biochemical, biotinylated probe, 635/667 nm fluorescence (AID 1114).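 Also: probe is biotin-labelled aShh protein from a stem cell growth factor screen; measures binding of labelled protein to compounds printed on the slide; score merges feature fluorescence at 667 nm with signal-to-noise.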 The following applies: higher = more signal.
Assay [8] can be described thus: small-molecule microarray binders of probe aNog, primary screen, biochemical, biotinylated probe, 635/667 nm fluorescence (AID 1115).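 Also: probe is biotinylated aNog protein used at 0.15 µg/mL for 1 h at 4 C; z-score combines 667 nm fluorescence of each spot with its signal to noise.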 The following applies: higher = more signal.
Assay [9] deals with Torsin-1A-interacting protein 1 (Homo sapiens) (UniProt Q5JTV8). Briefly: LAP1 binders from COS7 cell lysate, primary screen, small-molecule microarray, 635/667 nm fluorescence (AID 1116). The following applies: COS7-hLAP1 lysate binding, 635 nm fluorescence, higher = more signal.
Assay [10] concerns the target Alpha-bungarotoxin (Bungarus multicinctus) (UniProt P60615). Nature of the assay: alpha-bungarotoxin binders on microarray, profiling panel, artefact control for SMM control protein annotation, biochemical, small-molecule microarray, Alexa647 label, 635/667 nm fluorescence (AID 1117). Particulars: alpha-BTX-A647 binding fluorescence, higher = more signal.

Chain of Torsin-1A-interacting protein 1 (Homo sapiens) (Q5JTV8 whole entry, looked up): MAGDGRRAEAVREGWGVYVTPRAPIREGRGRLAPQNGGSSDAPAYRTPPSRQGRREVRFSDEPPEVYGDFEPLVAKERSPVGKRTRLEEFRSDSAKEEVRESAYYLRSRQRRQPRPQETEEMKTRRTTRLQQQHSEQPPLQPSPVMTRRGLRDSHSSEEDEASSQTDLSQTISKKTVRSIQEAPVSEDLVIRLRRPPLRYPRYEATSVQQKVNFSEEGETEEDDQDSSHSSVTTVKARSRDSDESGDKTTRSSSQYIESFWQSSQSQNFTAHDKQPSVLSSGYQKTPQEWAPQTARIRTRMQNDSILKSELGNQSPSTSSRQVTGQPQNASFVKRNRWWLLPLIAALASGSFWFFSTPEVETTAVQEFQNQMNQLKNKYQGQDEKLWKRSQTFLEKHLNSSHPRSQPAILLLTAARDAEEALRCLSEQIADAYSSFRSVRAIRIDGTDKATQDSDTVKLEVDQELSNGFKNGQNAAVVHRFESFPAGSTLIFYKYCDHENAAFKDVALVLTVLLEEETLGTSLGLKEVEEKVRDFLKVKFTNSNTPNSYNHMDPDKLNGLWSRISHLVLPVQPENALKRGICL
Chain of Left-right determination factor 2 (Homo sapiens) (O00292 whole entry, looked up): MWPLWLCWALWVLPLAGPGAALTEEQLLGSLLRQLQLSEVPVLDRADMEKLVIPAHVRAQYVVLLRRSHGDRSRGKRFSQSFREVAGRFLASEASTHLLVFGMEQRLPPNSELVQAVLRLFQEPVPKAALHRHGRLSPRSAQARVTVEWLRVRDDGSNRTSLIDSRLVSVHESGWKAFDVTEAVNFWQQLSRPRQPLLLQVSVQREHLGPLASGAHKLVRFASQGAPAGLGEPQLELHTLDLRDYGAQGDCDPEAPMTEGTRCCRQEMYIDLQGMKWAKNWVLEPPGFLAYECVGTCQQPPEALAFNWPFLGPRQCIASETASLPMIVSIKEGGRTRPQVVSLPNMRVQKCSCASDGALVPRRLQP
Chain of Alpha-bungarotoxin (Bungarus multicinctus) (P60615 whole entry, looked up): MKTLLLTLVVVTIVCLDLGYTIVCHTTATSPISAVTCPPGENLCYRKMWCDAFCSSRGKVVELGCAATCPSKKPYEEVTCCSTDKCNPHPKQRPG

For the molecule `[N-]=[N+]=NCc1ccccc1C[C@]1(C(=O)N2CCCCC2)N=C(c2ccc(OCCCO)cc2)O[C@H]1c1ccccc1CN=[N+]=[N-]`, the composite z-score was 1.41 in assay [1]; -0.406 in [3]; 1.67 in [4]; 0.855 in [5]; 0.0375 in [6]; 0.503 in assay [7]. Also, the composite z-score is 1.25 in [8], 1.95 in assay [9] and 1.11 in assay [10]. Moreover, in assay [2], the z-score was -2.73.
For the molecule `CCCNC(=O)[C@@H]1c2ccccc2C(=O)N(C2CCCCC2)[C@H]1c1ccc(CO)cc1`, the composite z-score was 1.44 in [1]; 0.454 in assay [3]; 0.674 in [4]; -0.616 in assay [5]; -0.131 in assay [6]; 0.131 in assay [7]. Besides, the results for the composite z-score in assay [8], in assay [9] and in [10] were -0.278, 0.65 and 0.765, respectively. Further, the z-score in assay [2] was -1.32.
Turning to `[N-]=[N+]=NCc1ccccc1C[C@@]1(C(=O)O)N=C(c2ccc(OCCCO)cc2)O[C@@H]1c1ccccc1N=[N+]=[N-]`, the composite z-score is 1.42 in [1]; 0.101 in [3]; -0.281 in [4]; -0.222 in [5]; -0.0236 in [6]; -0.138 in assay [7]. Besides, the figures for the composite z-score in assay [8], in assay [9] and in assay [10] were -0.316, 0.938 and 0.552, respectively. Further, the z-score in assay [2] was -1.25.
`C#CCCCON=C1C[C@@H](O)[C@@H](O)[C@@H]2[C@@H]3C(=O)N(Cc4ccc5c(c4)OCO5)C(=O)[C@@H]3CC[C@H]12`: the composite z-score is 1.36 in [1]; 0.774 in [3]; 0.601 in assay [4]; -0.783 in [5]; -0.0735 in assay [6]; 0.0796 in [7]. Besides, the results for the composite z-score in [8], in [9] and in [10] were -0.326, 1.34 and 0.24, respectively. In [2], this molecule yielded a z-score of -0.0463.
In the case of `C[C@@H]1NC(=O)[C@H](Cc2ccccc2)NC(=O)[C@@]23C(=O)N[C@@H](Cc4ccccc4)C2[C@H](C)[C@@]2(C)O[C@H]2C3/C=C/C/C=C\CNC1=O` (stereo not given in full), the composite z-score in assay [1] was -2.69; in assay [3] it was -0.122; in assay [4], -0.472; in [5], -1.06; in [6], -0.124; in [7], -0.0474. Further, the composite z-score in assay [8] was -0.238; in [9], 0.0403; in assay [10], -0.576. In assay [2], this molecule yielded a z-score of -1.06.
Consider `C/C(=N\O)C(=O)NCCCCCNC(=O)OCc1ccccc1`, for which the composite z-score in [1] was 0.63; in [3] it was 0.516; in assay [4], 0.169; in [5] it was -0.269; in assay [6] it was 0.0115; in assay [7], -0.262. Further, the composite z-score in assay [8] came out at 0.32; in assay [9], 0.371; in assay [10], 1.06. In assay [2], the z-score is -0.0365.
Turning to `CO[C@H]1COC(=O)[C@@H](Cc2ccccc2)NC(=O)[C@@H](C)COC(=O)CC=C[C@@H]1C`, the composite z-score in assay [1] was -0.661; in assay [3] it was 0.831; in [4], -2.36; in [5], -2.14; in assay [6], -0.133; in assay [7], -0.124. For the same molecule, the composite z-score in assay [8] was -0.234; in assay [9], -0.0159; in [10], -0.39. The molecule also registered a z-score in assay [2] of 0.413.
As to `O=C1OCCC=C[C@H]2OC34C=CCN(Cc5ccccc5)C(=O)[C@H]3N(CCO)C(=O)[C@@H]4C12` (stereo not given in full), the composite z-score in [1] was -0.936; in assay [3], -0.591; in [4] it was -0.675; in [5] it was 0.681; in assay [6], -0.248; in assay [7] it was -0.276. For the same molecule, the composite z-score was -0.224 in [8], -0.18 in [9] and -2.01 in assay [10]. In assay [2], the z-score was -1.23.
Regarding `C=C(CCCC)C(=O)CC[C@@H](OC(=O)c1cccnc1)c1cccc(OCCO)c1`, the composite z-score in [1] is -0.0891; in assay [3], 0.0009; in assay [4] it was -0.708; in assay [5], -1.47; in assay [6] it was -0.0213; in assay [7] it was -0.0977. Moreover, the composite z-score stood at 0.314 in [8], 0.469 in assay [9] and 1.76 in assay [10]. This molecule also came in with a z-score in assay [2] of -3.58.
As for `Cc1ccc([C@@H]2CC=C(C(=O)O)[C@H](c3ccccc3)N2S(=O)(=O)c2ccc(C)cc2)cc1`, the composite z-score in assay [1] is 0.961; in assay [3], -0.23; in assay [4], 2.35; in assay [5] it was 0.535; in assay [6] it was 0.0599; in [7], 0.374. The results for the composite z-score in assay [8], in assay [9] and in [10] were 1.05, 1.9 and 1.79, respectively. The same molecule displayed a z-score in assay [2] of 0.712.
Consider `C=CCC(OC(C)=O)[C@@H]1[C@@H](N(Cc2ccc(-c3ccccc3)cc2)C(=O)c2ccc(C)cc2)c2cc(OCCCO)ccc2N1C(=O)c1ccc(-c2ccccc2)cc1` (stereo not given in full), for which the composite z-score in assay [1] is -0.0852; in [3] it was 0.181; in assay [4] it was 0.218; in [5] it was 1.22; in assay [6], -0.101; in assay [7], 0.0611. Further, the composite z-score in assay [8] stood at 0.15; in assay [9], 0.116; in [10], 0.523. In assay [2], this molecule gave a z-score of -0.13.

These data come from PubChem BioAssay.
